tim23-1 inh: growth inhibitors of tim23-1 mutant yeast | AID 463212 | S. cerevisiae tim23-1 growth, BacTiter-Glo luminescence, 24 h | inhibition, % at 20 µM | actives 1.3% (n = 330,000);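 active = growth inhibition of the mutant yeast at or above 50%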;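 note: temperature-sensitive mutant grown at 25 °C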
PfHsp90 yeast 2: growth inhibition of yeast expressing Plasmodium Hsp90; S. cerevisiae expressing PfHsp90, BacTiter-Glo ATP, 48 h; yeast lacking PDR1 and PDR3 efflux regulators; inhibition, % at 9.4 µM; actives 0.32% (n = 310,000); AID 504621;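 active = every replicate shows inhibition above about 80%, whatever the replicate mean, limit read from the data; inconclusive = mean inhibition reaches the set limit but some replicate falls short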
NALP1 inh: blocks the NALP1 inflammasome reconstituted in yeast | S. cerevisiae NALP1/ASC/caspase-1 growth, X-gal OD620, 72 h | inhibition, % at 10 µM | actives 0.61% (n = 280,000) | AID 2071; in the data active = inhibition mostly above about 24%, no sharp cut-off; inactive = mostly below about 32%
tim10-1 inh: growth inhibitors of tim10-1 mutant yeast; actives 2.2% (n = 330,000); inhibition, % at 20 µM; S. cerevisiae tim10-1 ts strain growth, BacTiter-Glo, 24 h;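 active = inhibition of at least 40%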;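 note: mutant grown at 25 °C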
TIM10 inh: TIM10 yeast growth inhibition; actives 1.4% (n = 330,000); S. cerevisiae TIM10 strain growth, BacTiter-Glo luminescence, 24 h; inhibition, % at 10 µM; AID 463195;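 active = inhibition of 40% or more at the single tested concentration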;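 note: wild-type TIM10 isogenic control strain grown at permissive 25 °C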
SKKanGAS inh: blocks kanamycin growth of S. pyogenes SKKanGAS strain. actives 1.3% (n = 300,000). AID 1662. inhibition, % at 7.5 µM. BacTiter-Glo, 6 h;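 active = mean replicate score, as percent of positive control median, at least 50; inconclusive = mean below 50 but one replicate at or above 50; inactive = mean and every replicate below 50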;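 note: strain carries kanamycin resistance gene driven by streptokinase promoter and grows in 40 µg/ml kanamycin; loss of luminescence reflects streptokinase promoter inhibition or plain growth inhibition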
tim10-1 confirm: confirmation of tim10-1 mutant yeast growth inhibitors. shares compounds with tim10-1 inh. S. cerevisiae tim10-1 ts strain growth, BacTiter-Glo, 24 h. inhibition, % at 20 µM. actives 56% (n = 7,400). AID 463213;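 active = inhibition of yeast growth at or above a set limit in either of two repeat tests at 20 µM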;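 note: tim10-1 mutant grown at permissive 25 °C to find synthetic lethal compounds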
A number is an active result; . = inactive; ? = inconclusive; / = no result given. A selection: hits, their analogues and other compounds. The true share with any hit is near 4.8%.

SMILES | tim23-1 inh | PfHsp90 yeast 2 | NALP1 inh | tim10-1 inh | TIM10 inh | SKKanGAS inh | tim10-1 confirm
CCc1ccc(NC2=NCC(=O)N2c2ccc3c(c2)OCCO3)cc1 | . | . | . | 41.6 | . | . | .
Cc1cccn2c(=O)c3cc(S(=O)(=O)c4ccc(Br)cc4)c(=N)n(C4CCCC4)c3nc12 | . | . | . | 41 | . | . | .
O=C(Nn1cnnc1)c1ccc(Cl)c([N+](=O)[O-])c1 | . | . | . | . | . | . | /
CC(=O)N(Cc1ccc(F)cc1)Cc1nc2ccccc2c(=O)[nH]1 | . | . | . | . | . | . | /
Cc1cccc(NC(=S)NNC(=O)c2csc(C(C)C)c2)c1 | . | . | . | 44.4 | . | . | .
CN(C)S(=O)(=O)c1ccc(C(=O)NCC[N+]2(C)CCCCCC2)o1 | . | . | . | . | . | . | /
N/C(=N\OC(=O)CCC1CCCC1)c1ccc([N+](=O)[O-])cc1 | . | . | . | 61 | . | . | 58
O=C(c1cc2cc(Cl)ccc2[nH]1)N1CCN(Cc2ccc3c(c2)OCO3)CC1 | . | . | . | 49 | . | . | .
COc1ccccc1NC(=S)N(Cc1ccccn1)Cc1ccccc1Cl | . | . | . | . | . | . | /
C=C(C)c1cccc(C(C)(C)NC(=O)Nc2ccc(C(C)=O)cc2)c1 | . | . | . | 43 | . | . | .
COc1ccc(OCC(=O)N2N=C(C(F)F)CC2(O)C(F)F)cc1 (stereo not given) | . | . | . | 52.8 | . | . | 42.5
Cc1ccc(SCCNC(=S)Nc2cc(C)ccc2C)cc1 | . | . | . | 43.1 | . | . | .
COc1ccc(Cl)cc1NC(=O)CSc1nnc(Cc2cccn2C)n1-c1ccc(F)cc1 | . | . | . | . | . | . | /
COc1ccccc1C(=O)Nc1ccccc1C(=O)N1C(C)CCCC1C (stereo not given) | . | . | . | 44 | . | . | 32
COc1ccccc1NC(=O)c1ccc(COc2ccccc2Br)o1 | . | . | . | . | . | . | /
Cc1ccc(SCc2[nH]nc3c2C(C(C)C)C(C#N)=C(N)O3)cc1 (stereo not given) | . | . | . | . | . | . | /
CC(C)OC(=O)C(C)Oc1ccc(C(=O)NCCc2ccccc2)cc1 (stereo not given) | . | . | . | . | . | . | /
CC1(C)CC(NCCC(c2ccccc2)c2ccco2)CCO1 (stereo not given) | . | . | . | . | . | . | /
Cc1cc(C)c(S(=O)(=O)NCCSCc2ccco2)c(C)c1 | . | . | / | . | . | / | /
O=C(O)CC1S/C(=N/N=C/C2CC=CCC2)NC1=O (stereo not given) | . | . | . | . | . | . | /
CCCCCCCCCCCCCC(=O)O | . | . | / | . | . | / | /
CCOc1ccc(NC(=O)CSc2nc(=O)n(CCCN3CCOCC3)c3c2CCC3)cc1 | . | / | / | . | . | . | /
CCN1CCc2nc3sc(C(=O)N4CCc5ccccc5C4)c(N)c3cc2C1 | . | . | . | . | . | . | /
c1csc(-c2nnc(Cc3cccc4ccccc34)o2)c1 | . | / | . | 45 | . | . | .
COCCSc1ncnc2c1oc1nc3c(cc12)COC(C)(C)C3 | . | . | . | . | . | . | /
SMILES | tim23-1 inh | PfHsp90 yeast 2 | NALP1 inh | tim10-1 inh | TIM10 inh | SKKanGAS inh | tim10-1 confirm
O=C(NN1C(=O)CSC1=S)c1cccnc1 | . | / | / | . | . | . | /
O=C(O)c1ccccc1S(=O)(=O)NCC(O)COc1ccc(Br)cc1 (stereo not given) | . | / | . | . | . | . | /
O=C1CC(=O)N(CCc2ccc(F)cc2)C(=O)N1 | . | . | . | . | . | . | /
Cc1c(Cl)cccc1NC(=S)N1CCCCCC1 | . | . | . | 44.2 | . | . | .
COc1ccc2nc3cc(Cl)ccc3c(Nc3cc(C(C)C)c(O)cc3C)c2c1 | . | . | . | 47 | . | . | 37
Cc1cccc(CS(=O)(=O)c2ncc(Cl)c(C(=O)NCc3ccccc3)n2)c1 | . | . | . | 44 | . | . | .
CCOC(=O)c1oc2ccc(CNC3CCCCC3)c(Cl)c2c1C | . | . | . | 41 | . | . | .
COC(=O)c1ccc(N2CCN(S(=O)(=O)c3ccccc3)CC2)c([N+](=O)[O-])c1 | . | . | . | 42 | . | . | .
Cc1onc(-c2ccccc2)c1C(=O)Nc1nnc(-c2ccncc2)s1 | . | / | . | 43.9 | . | . | 39.1
CSc1ccc(/C=N/NC(=O)CNc2ccc3ccccc3c2)cc1 | . | . | . | 46 | . | . | 43
Cc1cccc(C)c1NC(=O)c1nc(S(=O)(=O)Cc2ccccc2)ncc1Cl | . | . | . | . | . | . | /
O=C(C1Cc2ccccc2CN1C(=O)c1ccccc1)N1CCN(c2ccccc2)CC1 (stereo not given) | . | . | . | . | . | . | /
O=C(Cc1ccc(Cl)cc1)NNC(=S)NC(=O)c1cccnc1 | . | . | . | . | . | . | /
Cc1ccccc1C(=O)/C=C1/c2ccccc2CC(C)(C)N1C | . | / | . | 42 | . | . | .
Cc1ccc(OCC(=O)NNC(=O)C(=O)NC(C)(C)C)cc1 | . | . | . | . | . | . | /
C=C[C@@](C)(O)CC[C@@H]1[C@@]2(C)CCCC(C)(C)[C@@H]2CC[C@@]1(C)O | . | . | . | 41.9 | . | . | .
O=C(c1cc(-c2cccnc2)nc2ccc(Br)cc12)N1CCN(c2ncccn2)CC1 | . | . | . | 45.5 | . | . | .
N#Cc1cc([N+](=O)[O-])ccc1NC(=O)COC(=O)CCC1CCCCC1 | . | / | . | 45 | . | . | 37
O=C1NC(=O)/C(=C/c2cccc3ccccc23)S1 | . | . | . | 47.0 | . | . | 34.6
O=C(Nc1nncs1)c1cc2c(s1)CCC2 | . | . | . | . | . | . | /
CCCn1c(=O)c(C(=O)NCc2cccnc2)c(O)c2ccccc21 | . | . | . | . | . | . | /
CCOC(=O)CCc1c(C)n(CC)c2cc(-c3ccccc3OC)nn2c1=O | . | . | . | 42 | . | . | .
O=C(CSC(=S)N1CCN(c2ccccc2)CC1)Nc1nc(-c2ccccc2)c(-c2ccccc2)o1 | . | . | . | . | . | . | /
Cc1ccc(CNC(=O)c2nnn(-c3cccc(C)c3)c2N)cc1 | . | / | . | . | . | . | /
O=S(=O)(c1cccc(-c2cn3cc(Cl)ccc3n2)c1)N1CCOCC1 | . | . | . | 42 | . | . | 32
SMILES | tim23-1 inh | PfHsp90 yeast 2 | NALP1 inh | tim10-1 inh | TIM10 inh | SKKanGAS inh | tim10-1 confirm
COC(=O)c1ccc(Nc2nc(N3CCOCC3)nc(N3CCOCC3)n2)cc1 | . | . | . | . | . | . | /
Cc1ccc2c(c1)CCCN2C(=O)c1cc2ccccc2oc1=O | . | . | . | 43.2 | . | . | 43.8
Cc1ccccc1CS(=O)(=O)Cc1ccc(C(=O)NC2CCCCC2)o1 | . | . | . | . | . | . | /
COc1ccc(Cl)cc1Nc1nc(N)nc(C(F)(F)F)n1 | . | / | . | 48 | . | . | .
Cc1ccc(OCC(=O)NC(=S)Nc2ccccn2)c(Br)c1 | . | . | . | . | . | . | /
N/C(=N\OC(=O)c1cccc(F)c1)c1ccccn1 | . | . | . | . | . | . | /
COc1ccccc1C(=O)Nc1nnc(S(=O)(=O)N2CCCCC2)s1 | . | . | . | 48 | . | . | .
Cc1cccc(CSC(Nc2ccc(F)cc2)=C(C#N)C#N)c1 | . | . | . | 44 | . | . | .

High-throughput results (PubChem)
